These results are taken from PubChem BioAssay (NCI).

Assay [1] can be described thus: NCI Yeast Anticancer Drug Screen. Data for the rad50 strain (AID 155).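 Note: 0% = growth of vehicle-only cultures of the same strain.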 The note with it: S. cerevisiae rad50 strain growth inhibition, hits give high values. In short, it runs like this: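 Inhibition values express reduced yeast growth in compound-treated cultures relative to vehicle-treated controls.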
Assay [2] in a line: NCI Yeast Anticancer Drug Screen. Data for the mec2-1 strain (AID 157). Particulars: S. cerevisiae mec2-1 strain, hits give high values. In short, it runs like this:
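Yeast mec2-1 mutant treated with compound. Readout: growth inhibition vs vehicle controls.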

A short description of assay [3]: NCI Yeast Anticancer Drug Screen. Data for the sgs1 mgt1 strain (AID 161).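 Note: 0% = growth of cultures given vehicle only.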 The note with it: S. cerevisiae sgs1 mgt1 strain, hits give high values. In short, it runs like this:
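Mutant yeast exposed to compound; growth scored against vehicle-only wells.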

Assay [4] is described as follows: NCI Yeast Anticancer Drug Screen. Data for the cln2 rad14 strain (AID 165).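 Note: 0% = growth equal to vehicle treated cultures.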 Particulars: S. cerevisiae cln2 rad14 strain, hits give high values. In short, it runs like this: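 cln2 rad14 yeast strain; compound exposure; growth inhibition read vs vehicle controls.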
Assay [5] is described as follows: NCI Yeast Anticancer Drug Screen. Data for the bub3 strain (AID 167). The note with it: S. cerevisiae bub3 mutant strain, hits give high values. In short, it runs like this:
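Steps: expose the mutant yeast strain to compound; grow alongside vehicle-treated cultures; measure growth; express inhibition against the vehicle cultures.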

Assay [6] is described as follows: NCI Yeast Anticancer Drug Screen. Data for the mlh1 rad18 strain (AID 175). The note with it: S. cerevisiae mlh1 rad18 strain growth inhibition, hits give high values. In short, it runs like this:
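Yeast w/ defined DNA-repair lesions; compound exposure; growth vs vehicle controls → % inhibition.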

[7] abbreviates: at 5.0 µM (retest, dose inferred, filed as 0.5).
Setting [8] is: at 50.0 µM (retest, dose inferred, filed as 5.0).

This is part of a sample that, as a whole, favours compounds with a hit. Of some 79,000 tested, about 15% had one in any assay. Values without a mark were called inactive. The source made the active and inactive calls. Cut-off read from the data, not from the text of the source: active = growth inhibition above about 70%; inactive = the rest.

On to `CCSc1nc(=[N+]2CCCC2)ss1`, for which the growth inhibition in assay [1] (setting [7]) is 33%; in assay [1] (setting [8]), 99% (active); in assay [1] (at 50.0 µM), 98.5% (active); in assay [2] (setting [7]), 25%; in assay [2] (setting [8]), 100% (active); in assay [2] (at 50.0 µM) it was 97.5% (active). Also, the growth inhibition is 36% in assay [3] (setting [7]); 99% (active) in assay [3] (setting [8]); 98.8% (active) in assay [3] (at 50.0 µM); 29% in assay [4] (setting [7]); 100% (active) in assay [4] (setting [8]); 81.7% (active) in assay [4] (at 50.0 µM). Also, the growth inhibition was 17% in assay [5] (setting [7]); 100% (active) in assay [5] (setting [8]); 89.3% (active) in assay [5] (at 50.0 µM); 44% in assay [6] (setting [7]); 99% (active) in assay [6] (setting [8]); 97% (active) in assay [6] (at 50.0 µM).

For the molecule `CCOP(=O)(O)C(Nc1ccc(N=Nc2ccccc2)cc1)c1ccc(C(Nc2ccc(N=Nc3ccccc3)cc2)P(=O)(O)OCC)cc1` (stereo not given), the growth inhibition in assay [1] (setting [7]) was -4%; in assay [1] (setting [8]), 35%; in assay [1] (at 50.0 µM), 54%; in assay [2] (setting [7]), -6%; in assay [2] (setting [8]) it was 27%; in assay [2] (at 50.0 µM), 67.7%. For the same molecule, the growth inhibition in assay [3] (setting [7]) was 3%; in assay [3] (setting [8]) it was 37%; in assay [3] (at 50.0 µM), 86% (active); in assay [4] (setting [7]) it was -8%; in assay [4] (setting [8]), -6%; in assay [4] (at 50.0 µM) it was 41.3%. Further, the growth inhibition in assay [5] (setting [7]) was -5%; in assay [5] (setting [8]), 31%; in assay [5] (at 50.0 µM) it was 57.5%; in assay [6] (setting [7]), -5%; in assay [6] (setting [8]), 31%; in assay [6] (at 50.0 µM), 90.1% (active).

Take `CCOP(=S)(OCC)SCc1c(C)c(C)c(CSP(=S)(OCC)OCC)c(C)c1C`: the growth inhibition was 1% in assay [1] (setting [7]); -11% in assay [1] (setting [8]); -4.3% in assay [1] (at 50.0 µM); -4% in assay [2] (setting [7]); -2% in assay [2] (setting [8]); -3.75% in assay [2] (at 50.0 µM). Further, the growth inhibition in assay [3] (setting [7]) is -8%; in assay [3] (setting [8]) it was 2%; in assay [3] (at 50.0 µM), -12.2%; in assay [4] (setting [7]) it was 1%; in assay [4] (setting [8]), -10%; in assay [4] (at 50.0 µM) it was 45%. Moreover, the growth inhibition was -4% in assay [5] (setting [7]); -4% in assay [5] (setting [8]); -0.65% in assay [5] (at 50.0 µM); 2% in assay [6] (setting [7]); -5% in assay [6] (setting [8]); 8.8% in assay [6] (at 50.0 µM).

Turning to `CCC[CH2][Sn-]([CH2]CCC)([CH2]CCC)[O]c1cc(Cl)c(Cl)cc1Cl`, the growth inhibition was 99% (active) in assay [1] (setting [7]); 96% (active) in assay [1] (setting [8]); 90% (active) in assay [1] (at 50.0 µM); 100% (active) in assay [2] (setting [7]); 100% (active) in assay [2] (setting [8]); 93.2% (active) in assay [2] (at 50.0 µM). In addition, the growth inhibition in assay [3] (setting [7]) is 100% (active); in assay [3] (setting [8]), 100% (active); in assay [3] (at 50.0 µM), 93.2% (active); in assay [5] (setting [7]) it was 100% (active); in assay [5] (setting [8]) it was 100% (active); in assay [5] (at 50.0 µM), 91.8% (active). Also, the results for the growth inhibition in assay [6] (setting [7]), in assay [6] (setting [8]) and in assay [6] (at 50.0 µM) were 99% (active), 94% (active) and 90.2% (active), respectively.

As to `O=C([CH-]C(=O)c1ccccc1)c1ccccc1.O=C([CH-]C(=O)c1ccccc1)c1ccccc1.O=C([CH-]C(=O)c1ccccc1)c1ccccc1.[Cl-].[Zr+4]`, the growth inhibition in assay [1] (setting [7]) was 36%; in assay [1] (setting [8]), 89% (active); in assay [1] (at 50.0 µM) it was 87.5% (active); in assay [2] (setting [7]) it was 38%; in assay [2] (setting [8]), 83% (active); in assay [2] (at 50.0 µM) it was 67.3%. In addition, the growth inhibition in assay [3] (setting [7]) was 45%; in assay [3] (setting [8]), 93% (active); in assay [3] (at 50.0 µM), 86.7% (active); in assay [5] (setting [7]), 62%; in assay [5] (setting [8]), 93% (active); in assay [5] (at 50.0 µM), 89.7% (active). For the same molecule, the growth inhibition is 29% in assay [6] (setting [7]), 93% (active) in assay [6] (setting [8]) and 87.8% (active) in assay [6] (at 50.0 µM).

Take `COc1ccc([As]=[As]c2ccc(OC)c(I)c2)cc1I` (stereo not given): the growth inhibition in assay [1] (setting [7]) was 98% (active); in assay [1] (setting [8]), 99% (active); in assay [1] (at 50.0 µM), 99.7% (active); in assay [2] (setting [7]), 100% (active); in assay [2] (setting [8]), 100% (active); in assay [2] (at 50.0 µM), 99.8% (active). Moreover, the growth inhibition in assay [3] (setting [7]) was 99% (active); in assay [3] (setting [8]), 100% (active); in assay [3] (at 50.0 µM), 99.8% (active); in assay [4] (setting [7]), 98% (active); in assay [4] (setting [8]), 98% (active); in assay [4] (at 50.0 µM), 99.8% (active). The growth inhibition in assay [6] (setting [7]) is 99% (active); in assay [6] (setting [8]), 99% (active); in assay [6] (at 50.0 µM), 99.7% (active).

With `C[Se]C([Se]C)=C([Se]C)[Se]C`, the growth inhibition in assay [1] (setting [7]) was 9%; in assay [1] (setting [8]) it was 95% (active); in assay [1] (at 50.0 µM) it was 29.5%; in assay [2] (setting [7]), 3%; in assay [2] (setting [8]) it was 91% (active); in assay [2] (at 50.0 µM), 99% (active). The growth inhibition in assay [3] (setting [7]) is -1%; in assay [3] (setting [8]), 99% (active); in assay [3] (at 50.0 µM), 52%; in assay [4] (setting [7]), 2%; in assay [4] (setting [8]) it was 59%; in assay [4] (at 50.0 µM), 45.2%. The growth inhibition was 5% in assay [5] (setting [7]); 92% (active) in assay [5] (setting [8]); -0.4% in assay [5] (at 50.0 µM); 1% in assay [6] (setting [7]); 94% (active) in assay [6] (setting [8]); 85.3% (active) in assay [6] (at 50.0 µM).

In the case of `CC(=O)[O-].CC(=O)[O-].O=C([CH-]C(=O)c1ccccc1)c1ccccc1.[Nd+3].[OH3+]`, the growth inhibition in assay [1] (setting [7]) is 33%; in assay [1] (setting [8]), 33%; in assay [1] (at 50.0 µM), 91.6% (active); in assay [2] (setting [7]), 27%; in assay [2] (setting [8]), 27%; in assay [2] (at 50.0 µM), 91.9% (active). Further, the growth inhibition in assay [3] (setting [7]) was 30%; in assay [3] (setting [8]) it was 30%; in assay [3] (at 50.0 µM) it was 93% (active); in assay [5] (setting [7]), 27%; in assay [5] (setting [8]) it was 27%; in assay [5] (at 50.0 µM) it was 91% (active). Further, the results for the growth inhibition in assay [6] (setting [7]), in assay [6] (setting [8]) and in assay [6] (at 50.0 µM) were 24%, 24% and 88.8% (active), respectively.

For `CC(=O)[O][Pb]([O]C(C)=O)([O]C(C)=O)[c]1ccccc1`, the growth inhibition in assay [1] (setting [7]) was 71% (active); in assay [1] (setting [8]), 98% (active); in assay [1] (at 50.0 µM), 90.5% (active); in assay [2] (setting [7]), 74% (active); in assay [2] (setting [8]), 99% (active); in assay [2] (at 50.0 µM), 93.5% (active). For the same molecule, the growth inhibition was 35% in assay [4] (setting [7]); 99% (active) in assay [4] (setting [8]); 89.2% (active) in assay [4] (at 50.0 µM); 86% (active) in assay [5] (setting [7]); 99% (active) in assay [5] (setting [8]); 91.8% (active) in assay [5] (at 50.0 µM). The results for the growth inhibition in assay [6] (setting [7]), in assay [6] (setting [8]) and in assay [6] (at 50.0 µM) were 91% (active), 98% (active) and 91.2% (active), respectively.

In the case of `CC(c1ccccc1)N1O[C@]12CC[C@@]1(C)C(CCCC13OCCO3)C2` (stereo not given in full), the growth inhibition in assay [1] (setting [7]) was 88% (active); in assay [1] (setting [8]), 97% (active); in assay [1] (at 50.0 µM), 92% (active); in assay [2] (setting [7]), 97% (active); in assay [2] (setting [8]), 99% (active); in assay [2] (at 50.0 µM), 94% (active). In addition, the growth inhibition is 36% in assay [3] (setting [7]); 97% (active) in assay [3] (setting [8]); 92.2% (active) in assay [3] (at 50.0 µM); 95% (active) in assay [4] (setting [7]); 98% (active) in assay [4] (setting [8]); 91.2% (active) in assay [4] (at 50.0 µM). Further, the growth inhibition in assay [5] (setting [7]) was 94% (active); in assay [5] (setting [8]), 98% (active); in assay [5] (at 50.0 µM) it was 91% (active); in assay [6] (setting [7]), 93% (active); in assay [6] (setting [8]), 97% (active); in assay [6] (at 50.0 µM) it was 91.5% (active).
